Source: PubChem
Sm TGR inh = inhibitors of Schistosoma mansoni thioredoxin glutathione reductase; AID 485364; Q962Y6; purified TGR, DTNB reduction, TNB absorbance 405 nm; 360,000 tested, 3% active; Potency, µM (top dose mostly 114 µM), without a hit: at the highest dose activity change, negative = inhibition, most hits filed as inhibitors; also: % is scaled to controls: 0 for no effect and ±100 for the full control effect; nearly all actives have a fitted effect of over 60% in size
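TGR 20 nM + NADPH 100 uM (dispensed conc.), cpd preinc 15 min RT; start with NADPH (500 uM addition) then DTNB (15 mM addition). Kinetic TNB absorbance, 405 nm filter. Four-parameter Hill fit across titration.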
NS1 function inh = inhibitors of influenza NS1 protein function; 270,000 tested, 0.4% active; AID 2326; Potency, µM (doses to about 46.1 µM), inactives show at the top dose activity, positive = more growth; calls by dose curve; also: actives are rising curves; nearly all actives have a fitted effect of over 50% in size
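A cell-based growth assay was used: compounds that relieve NS1-induced slow growth of budding yeast raise OD600. Assay medium was yeast nitrogen base with ammonium sulphate and -URA supplement, pH 6.0, with 2% galactose.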
Pf growth 96h = inhibits malaria parasite growth, 96 h | P. falciparum luciferase reporter growth, 96 h | Potency, µM (titrated, usually from 28.7 µM), without a hit: at the top dose activity change, negative = inhibition, usual class: inhibitors | 320,000 tested, 6.9% active | AID 504834; also: % is scaled to controls: 0 for no effect and ±100 for the full control effect
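Erythrocytes infected with luciferase-expressing P. falciparum were dispensed at 2% hematocrit and 0.05% parasitemia (final), then incubated with compounds 96 hours at 37 C in 5% CO2. Luminescence after detection reagent addition reported growth.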
Pf growth 48h = P. falciparum growth inhibition at 48 hours (one generation). P. falciparum luciferase growth in erythrocytes, 48 h. Potency, µM (highest dose often 28.7 µM), without a hit: at the top dose activity change, negative = inhibition, usual class: inhibitors. 310,000 tested, 5.9% active. AID 504832; also: % is scaled to controls: 0 for no effect and ±100 for the full control effect
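Parasite viability was followed by luminescence of a genomically integrated firefly luciferase. Cultures held 0.1% parasitemia at 2% hematocrit (final), incubated under 5% CO2 at 37 C.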
AMA1-RON2 inh = AMA1-RON2 (P. falciparum) interaction inhibition. AlphaScreen AMA1-biotinylated RON2 peptide binding. Potency, µM (doses to about 58.2 µM), inactives show at the top dose activity change, negative = inhibition, actives largely listed as inhibitors. 360,000 tested, 0.2% active;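 also: 0% = vehicle wells and -100% = peptide control; nearly all actives have a fitted effect of over 45% in size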
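AMA1 (3D7) with his tag at 25 nM final met compounds first, then biotinylated RON2 peptide at 25 nM; detection used donor plus acceptor beads, 10 µg/mL apiece, read by AlphaScreen after 30 min at room temperature.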
An asterisk follows results filed as active; ? = inconclusive; / = no result shown; [ ] = dose if it differs, or a comment. The list is not random: actives were taken first. Their share in the collection is about 11%. Unless noted, calls follow the shape of the dose curve; as a rule, active = well fitted curve in the direction sought with a large enough effect; inconclusive = small, poorly fitted or top-dose-only effect, or another doubt; inactive = no such curve, though single readings can be large; an effect the other way counts as inactive or inconclusive. Potency is read from the fitted curve at half-maximal effect.

SMILES	Sm TGR inh	NS1 function inh	Pf growth 96h	Pf growth 48h	AMA1-RON2 inh
COc1ccc(CCNC(=O)C2CCCN(S(=O)(=O)c3ccc(F)cc3)C2)cc1 (stereo unspecified)	89µM*	18%	?	?	-8%
COc1ccc2c(c1)c(C(=O)N/N=C/c1ccc(Cl)cc1)c(C)n2C	3%	-29%	?	?	1%
O=C(COC(=O)c1cccc(O)c1)Nc1ccc(S(=O)(=O)N2CCOCC2)cc1	-11%	/	0%	-5%	-3%
COc1ccc(NS(=O)(=O)c2cc(NC(=O)c3cnc(C)cn3)ccc2N2CCCCC2)cc1	-7%	-1%	?	12µM*	-7%
COc1ccc(N2C(=O)N3[C@H](c4ccc(Cl)cc4)[C@@H]4C(=O)N(C5CCCCC5)C(=O)[C@@H]4[C@]3(Cc3ccc(Cl)cc3)C2=O)cc1	-22%	14%	1.2µM*	-107%	14%
CCN(CC)S(=O)(=O)c1ccc(Nc2ccc(-c3ccc4c(c3)OCCO4)nn2)cc1	-23%	5%	?	-1%	-6%
Cc1cc(=O)n2nc(N3CCC(C(=O)Nc4ccc(C(C)C)cc4)CC3)sc2n1	4%	/	/	/	/
COc1ccccc1N1CCN(Cc2cnc(-c3ccccc3)[nH]2)CC1	3%	-1%	?	-15%	-14%
COc1ccc(CN(C(=O)CSc2nnc(-c3ccc(F)cc3)o2)c2ccc(F)cc2)cc1	-27%	-20%	-1%	-23%	1%
Cc1ccccc1NC(=O)c1ccco1	-15%	0%	?	19%	5%
CCCn1c(SCC(=O)Nc2ccccc2OC)nnc1-c1ccco1	4%	3%	-5%	-18%	8%
COCCn1c(SCC(=O)NC(=O)NCc2ccccc2)nc2ccccc2c1=O	-17%	/	?	?	-6%
O=C(CC(=O)NCc1cccnc1)NCc1cccnc1	-2%	3%	10µM*	8%	1%
CC(=O)c1ccc(OC(=O)c2cccs2)cc1	1%	2%	24%	7%	3%
O=C(c1[nH]ncc1-c1ccccc1)C1CO1 (stereo unspecified)	?	1%	?	?	0%
COc1cc(/C=C2\SC(=Nc3ccccc3)N(Cc3ccco3)C2=O)ccc1OC(C)C(=O)O (stereo unspecified)	-7%	?	?	?	-12%
COc1ccc(N2CC(C)Cn3c2nc2c3c(=O)n(Cc3ccc(F)cc3)c(=O)n2C)c(OC)c1 (stereo unspecified)	1%	-43%	/	?	-3%
O=CN1CCN(C2CC(=O)N(c3ccc(Br)cc3)C2=O)CC1 (stereo unspecified)	?	-11%	8%	7%	1%
CCOC(=O)Cc1nn(Cc2nc(-c3ccc(C)cc3)cs2)c(=O)c2ccccc12	7%	-2%	?	35%	-1%
O=C(Nc1cccc(Cl)c1)N1CCCCCC1	-4%	-19%	?	31%	0%
COC1=CC(=O)c2ccccc2C1=O	/	/	/	/	6%
O=C(NC(=S)NNC(=O)c1cccs1)c1ccccc1	50µM*	-99%	?	-25%	139%
Cc1ccc(CNc2cc(-c3nn4c(C)nnc4s3)ccc2C)s1	-4%	-70%	?	12µM*	16%
COc1ccc(C(=O)NNC(=O)Cc2ccc([N+](=O)[O-])cc2)cc1	5%	2%	-3%	29%	3%[2.32 µM]
CCOc1cccc(OCCCCn2cnc3ccccc3c2=O)c1	1%	-6%	-13%	-9%	-21%
SMILES	Sm TGR inh	NS1 function inh	Pf growth 96h	Pf growth 48h	AMA1-RON2 inh
Cc1ccc(-c2nc(=S)c3c(n2Cc2ccco2)CC(C)(C)OC3)cc1	-18%	12%	8.3µM*	?	43%
CC(C)(C)c1ccc(C2=CSC3=NCCN23)cc1	-11%	-9%	0.26µM*	?	-3%
Cn1c(=O)n(C)c2cc(S(=O)(=O)Nc3cc(Cl)ccc3O)ccc21	-6%	-31%	19%	?	-6%
COc1ccc(N(CC(=O)NCc2ccco2)C(=O)CNS(=O)(=O)c2ccc(Cl)cc2)cc1	?	-10%	2.1µM*	-11%	-8%
O=C(/C=C\c1ccco1)Nc1ccc(N2CCN(C(=O)c3ccccc3)CC2)cc1	-18%	14%	5.9µM*	?	-4%
CCOc1ccc(C2C=C(c3ccccc3)Nc3ncnn32)cc1 (stereo unspecified)	79µM*	-106%	?	?	/
Cc1ccc(-n2nc3c(=O)n(CCCC(=O)NCc4ccco4)nc(C)c3c2C)cc1	-1%	-12%	?	12µM*	-11%
O=C1C2C3C=CC(CO)(O3)C2C(=O)N1c1ccc(-c2ccccc2)cc1 (stereo unspecified)	0.5µM*	-163%	14%	46%	/
O=C(Cc1c(F)cccc1Cl)Nc1ccccc1N1CCCCC1	-8%	-7%	13µM*	0%	37%
CCN(CC(=O)NCc1ccc(Cl)cc1)C(=O)CNS(=O)(=O)c1ccc(NC(C)=O)cc1	2%	-32%	?	12µM*	-11%
O=C(NC(=S)N1CCOCC1)c1ccc(F)cc1	-6%	0%	-3%	6%	103%
CCC(=O)N(CCc1ccc(OC)c(OC)c1)Cc1cc2ccc(C)cc2n2nnnc12	/	-3%	?	-34%	-18%
Nc1ccc(Oc2cccc(Oc3ccc(N)cc3)c2)cc1	-6%	/	-30%	7%	32µM*
C=Cc1cccc(NC(=O)c2ccc(NC(=O)c3ccco3)cc2)c1	2%	-29%	1.5µM*	-5%	-9%
COC(=O)c1c(-c2ccc(C)cc2)csc1NC(=O)Cc1ccc(OC)c(OC)c1	1%	19%	?	/	-3%
CCn1c(NC(=O)C2CCCCC2)nc2ccccc21	-9%	-4%	351%	10µM*	100%
Cc1cccc2[nH]c(-c3ccc(NC(=O)c4ccco4)cc3)nc12	-1%	-14%	0.41µM*	-45%	-2%
CCc1ccc(CN(Cc2cccnc2)C(=O)/C=C/c2ccc(OC)cc2)cc1	2%	11%	?	8.3µM*	-7%
COc1cccc(NC(=O)C2C3C=CC4(O3)C2C(=O)N(CCCN2CCCC(C)C2)C4C(=O)NC2CCCCC2C)c1 (stereo unspecified)	-23%	-10%	10µM*	-17%	2%
CC(=O)c1cccc(NC(=O)CN2C(=O)CC(c3ccc(C)cc3C)=Nc3ccccc32)c1	4%	/	/	/	/
CCCC(C(=O)Nc1ccc(S(=O)(=O)N2CCCC2)cc1)c1ccccc1 (stereo unspecified)	1%	/	?	10µM*	15%
O=P(Cc1cc(Br)cc(Br)c1OCCO)(c1ccccc1)c1ccccc1	0%	-4%	-16%	-3%	-2%
CCOC(=O)N1CCN(S(=O)(=O)c2ccc(C(=O)Nc3sc4c(c3C(N)=O)CC(C)(C)NC4(C)C)cc2)CC1	14%	-4%	?	12µM*	-28%
CN1CCN(CCCN2c3ccccc3Sc3ccc(C(F)(F)F)cc32)CC1	9%	2%	9.3µM*	10µM*	?
CCCCN(Cc1ccccc1)C(=O)c1oc(=O)c2ccccc2c1-c1ccc(C)cc1	-6%	/	/	/	/
